# Results filed as inconclusive are left out. Entries that show only a call come without a potency. Activity calls are given as the source filed them. Unless noted, the call rests on the fitted dose curve.
# Tests used:
# [1] = qHTS assay to identify small molecule antagonists of the sonic hedgehog signaling (Shh) pathway (AID 1259369); further: nearly all actives have a fitted effect of over 45% in size; further: potency means the concentration at half of the fitted maximal effect
# Outline: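 Conditioned medium drives Shh signalling in 3T3Gli1-Luc cells; compounds in DMSO co-applied, 24hr at 37 C, then luciferase luminescence.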
# [2] = target: Estrogen receptor beta (Homo sapiens) (UniProt Q92731); assay: qHTS assay to identify small molecule agonists of the estrogen receptor beta (ER-beta) signaling pathway (AID 1259377; active means well fitted activation curve with a large enough effect in the signal ratio in the repeat runs, not every such curve was filed as active; the % refers to the signal ratio)
# Outline: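 Ratiometric beta-lactamase FRET read-out came after 2 h substrate loading at room temperature. It followed 16 h compound treatment at 37C of GripTite HEK293T cells carrying a UAS-bla reporter, plated in 2% charcoal-stripped FBS medium.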
# [3] = target: Estrogen receptor beta (Homo sapiens) (UniProt Q92731); assay: qHTS assay to identify small molecule antagonists of the estrogen receptor beta (ER-beta) signaling pathway (AID 1259378; active means well fitted inhibition curve with a large enough effect in the signal ratio in the repeat runs, not every such curve was filed as active; the % refers to the signal ratio; further: potency means the concentration at half of the fitted maximal effect)
# Outline: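 Antagonist mode: compounds added to beta-lactamase reporter HEK293T ER-beta-UAS cells stimulated with E2 (1nM final), 16 hr at 37C. LiveBLAzer B/G FRET substrate, 2 hours room temperature, fluorescence read-out.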
# [4] = qHTS assay to identify small molecule agonists of the androgen receptor (AR) signaling pathway in the presence of an antagonist - cell viability counter screen (AID 1259379; active means well fitted curve in the direction sought with a large enough effect in the repeat runs; an effect the other way counts as inactive or inconclusive;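 further: MDA-kb2 human breast cancer cells carrying an MMTV luciferase reporter; series mostly up to about 92 µM; nearly all actives have a fitted effect of over 25% in size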)
# Outline: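 A CellTiter-Fluor read-out measured viability of MDA-kb2 reporter cells (MMTV promoter with AR and GR response elements). Treatment: nilutamide 3.0uM final with compounds at 15 concentrations, 16 hr, 37C, 0% CO2.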
# [5] = qHTS assay to identify small molecule agonists of the estrogen receptor beta (ER-beta) signaling pathway - cell viability counter screen (AID 1259380; active means well fitted curve in the direction sought with a large enough effect in the repeat runs; an effect the other way counts as inactive or inconclusive; further: nearly all actives have a fitted effect of over 30% in size)
# Outline: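 Cells used were ER-beta-UAS-bla HEK293T in medium with 2% charcoal-stripped FBS. They were treated for 16 hr at 37C. Viability came from CellTiter-Glo luminescence.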
# [6] = qHTS assay to identify small molecule antagonists of the estrogen receptor beta (ER-beta) signaling pathway - cell viability counter screen (AID 1259382; active means well fitted curve in the direction sought with a large enough effect in the repeat runs; an effect the other way counts as inactive or inconclusive; further: series mostly up to about 92 µM; nearly all actives have a fitted effect of over 55% in size)
# Outline: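 Agonist-stimulated (1nM E2) ER-beta-UAS-bla HEK293T cells are incubated with library compounds for 16 hr at 37C. Cell viability is then assessed in the reporter-assay wells by adding CellTiter-Glo and reading luminescence after 30 min.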
# [7] = target: Estrogen receptor (Homo sapiens) (UniProt P03372); assay: qHTS assay to identify small molecule agonists of the estrogen receptor alpha (ER-alpha) signaling pathway in the presence of an antagonist (AID 1259383); further: nearly all actives have a fitted effect of over 15% in size; further: potency means the concentration at half of the fitted maximal effect; on activation: top concentration of the series differs between compounds
# Outline: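 Using VM7Luc4E2 cells seeded 24hr before treatment, antagonist ICI-182,780 (10.0nM final) was added, followed by compounds at 15 concentrations. Plates incubated 22hr; ONE-Glo luminescence quantified reporter activity.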
# [8] = target: Thyrotropin receptor (Homo sapiens) (UniProt P16473); assay: qHTS assay to identify small molecule antagonists of the thyroid stimulating hormone receptor (TSHR) signaling pathway (AID 1259385); further: nearly all actives have a fitted effect of over 20% in size; further: potency means the concentration at half of the fitted maximal effect
# Outline: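 Antagonist mode: compound-treated TSHR-expressing HEK293 cells were stimulated with 1.5 ng/mL TSH (final) in presence of Ro20-1724 for 30 min at RT. HTRF cAMP detection after 1 h; each compound tested at 15 concentrations, triplicate.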
# [9] = qHTS assay to identify small molecule agonists or antagonists of the thyroid stimulating hormone receptor (TSHR) signaling pathway - wild type cell line counter screen (AID 1259384)
# Outline: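 Counter screen in untransfected Hek293: compounds (15-point titration, triplicate) plus phosphodiesterase inhibitor Ro20-1724 added after 18 h plating; 30 min RT. Intracellular cAMP via competitive d2/cryptate immunoassay, 1 h incubation.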
# Sequence of Estrogen receptor beta (Homo sapiens) (Q92731 whole entry, looked up): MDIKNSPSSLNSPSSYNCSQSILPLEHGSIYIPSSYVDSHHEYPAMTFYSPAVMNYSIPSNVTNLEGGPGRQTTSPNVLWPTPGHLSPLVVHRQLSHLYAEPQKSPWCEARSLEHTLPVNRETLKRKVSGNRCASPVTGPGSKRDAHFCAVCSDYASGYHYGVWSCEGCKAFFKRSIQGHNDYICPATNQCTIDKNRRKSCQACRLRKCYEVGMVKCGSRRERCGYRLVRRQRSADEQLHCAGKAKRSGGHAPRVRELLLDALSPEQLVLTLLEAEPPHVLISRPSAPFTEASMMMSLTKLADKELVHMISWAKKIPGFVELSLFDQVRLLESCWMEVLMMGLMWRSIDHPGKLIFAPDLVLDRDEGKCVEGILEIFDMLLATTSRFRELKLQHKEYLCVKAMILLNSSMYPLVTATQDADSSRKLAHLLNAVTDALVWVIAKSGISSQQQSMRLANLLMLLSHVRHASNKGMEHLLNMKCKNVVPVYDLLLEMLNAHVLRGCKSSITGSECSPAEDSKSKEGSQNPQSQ
# Sequence of Estrogen receptor (Homo sapiens) (P03372 whole entry, looked up): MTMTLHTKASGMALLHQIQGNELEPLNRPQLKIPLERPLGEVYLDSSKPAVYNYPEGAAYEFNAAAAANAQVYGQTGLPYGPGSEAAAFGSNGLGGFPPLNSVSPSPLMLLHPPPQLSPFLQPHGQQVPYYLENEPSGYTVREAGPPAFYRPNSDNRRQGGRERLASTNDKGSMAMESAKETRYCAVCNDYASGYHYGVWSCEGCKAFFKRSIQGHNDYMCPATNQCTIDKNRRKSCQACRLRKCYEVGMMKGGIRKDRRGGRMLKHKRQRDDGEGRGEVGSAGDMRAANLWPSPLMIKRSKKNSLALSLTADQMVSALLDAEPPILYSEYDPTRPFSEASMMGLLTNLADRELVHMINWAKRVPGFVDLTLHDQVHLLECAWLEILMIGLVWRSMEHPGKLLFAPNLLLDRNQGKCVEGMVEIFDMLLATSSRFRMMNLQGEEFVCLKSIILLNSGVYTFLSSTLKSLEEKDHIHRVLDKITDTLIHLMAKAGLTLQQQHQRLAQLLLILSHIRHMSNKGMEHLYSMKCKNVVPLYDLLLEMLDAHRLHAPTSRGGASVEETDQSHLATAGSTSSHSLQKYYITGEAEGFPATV
# Sequence of Thyrotropin receptor (Homo sapiens) (P16473 whole entry, looked up): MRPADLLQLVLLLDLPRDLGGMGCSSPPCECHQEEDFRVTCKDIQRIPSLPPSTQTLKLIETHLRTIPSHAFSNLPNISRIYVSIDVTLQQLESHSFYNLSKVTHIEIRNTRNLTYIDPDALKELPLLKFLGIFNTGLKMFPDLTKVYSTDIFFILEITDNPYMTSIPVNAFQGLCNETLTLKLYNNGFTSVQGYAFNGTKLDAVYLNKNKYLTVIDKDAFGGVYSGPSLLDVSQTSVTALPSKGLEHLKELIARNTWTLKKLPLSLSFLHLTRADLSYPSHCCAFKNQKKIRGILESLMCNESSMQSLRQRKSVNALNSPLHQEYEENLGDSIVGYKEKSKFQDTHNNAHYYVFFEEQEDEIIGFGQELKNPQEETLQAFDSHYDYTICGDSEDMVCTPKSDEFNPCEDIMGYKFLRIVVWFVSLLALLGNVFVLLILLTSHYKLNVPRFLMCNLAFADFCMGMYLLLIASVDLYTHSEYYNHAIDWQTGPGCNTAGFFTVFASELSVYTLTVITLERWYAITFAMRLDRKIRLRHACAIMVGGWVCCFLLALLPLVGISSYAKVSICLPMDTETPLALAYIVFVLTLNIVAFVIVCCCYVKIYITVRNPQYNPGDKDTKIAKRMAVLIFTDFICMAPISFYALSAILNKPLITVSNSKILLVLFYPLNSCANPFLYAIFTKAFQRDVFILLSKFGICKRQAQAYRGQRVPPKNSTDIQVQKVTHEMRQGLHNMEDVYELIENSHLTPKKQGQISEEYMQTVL
Structure (SMILES),Potency [1],Potency [2],Potency [3],Potency [4],Potency [5],Potency [6],Potency [7],Potency [8],outcome [9]
C=C1CCC2CC1C2(C)C (centres undefined),inactive,inactive,inactive,inactive,inactive,inactive,inactive,inactive,
C=C1C[C@@]23CC[C@H]4[C@@](C)(CCC[C@@]4(C)C(=O)O[C@@H]4O[C@H](CO)[C@@H](O)[C@H](O)[C@H]4O)[C@@H]2CC[C@]1(O[C@@H]1O[C@H](CO)[C@@H](O)[C@H](O[C@@H]2O[C@H](CO)[C@@H](O)[C@H](O)[C@H]2O)[C@H]1O[C@@H]1O[C@H](CO)[C@@H](O)[C@H](O)[C@H]1O)C3,inactive,inactive,inactive,inactive,inactive,inactive,inactive,,
Cc1ccccc1S,inactive,inactive,inactive,inactive,inactive,inactive,inactive,inactive,inactive
Nc1ncnc2c1ncn2[C@H]1CC[C@@H](CO)O1,inactive,inactive,inactive,inactive,inactive,inactive,inactive,inactive,inactive
O=C(O)C[C@H](NC(=O)OCc1ccccc1)C(=O)O,inactive,inactive,inactive,inactive,inactive,inactive,inactive,inactive,inactive
CC(=O)c1cc2ccccc2s1,inactive,inactive,inactive,inactive,inactive,inactive,inactive,inactive,inactive
c1ccc2sc(SN(C3CCCCC3)C3CCCCC3)nc2c1,inactive,inactive,inactive,inactive,inactive,inactive,inactive,inactive,inactive
C[C@H]1C[C@H](O)c2ccsc2S1(=O)=O,inactive,inactive,inactive,inactive,inactive,inactive,inactive,inactive,inactive
C=C(C)C(=O)OCCCCCCCCCCCCC,inactive,inactive,inactive,inactive,inactive,inactive,inactive,,inactive
Nc1cccc2c1CN(C1CCC(=O)NC1=O)C2=O (centres undefined),inactive,inactive,inactive,inactive,inactive,inactive,inactive,inactive,inactive
CCc1ccccc1,inactive,inactive,inactive,inactive,inactive,inactive,inactive,inactive,
COc1cc(C(=O)NCCCCCC(=O)O)cc(OC)c1OC,inactive,inactive,inactive,inactive,inactive,inactive,inactive,inactive,inactive
CCCCN(CCCC)C(C(N)=O)c1ccc(OC)cc1 (centres undefined),inactive,inactive,inactive,inactive,inactive,inactive,inactive,,
CC(=O)c1ccc([N+](=O)[O-])cc1,inactive,inactive,inactive,inactive,inactive,inactive,,,inactive
O=C(/C=C/c1ccccc1)OCCc1ccccc1,inactive,inactive,inactive,inactive,inactive,inactive,3.44 µM (active),68.6 µM (active),inactive
C=Cc1ccc(S(=O)(=O)O)cc1,61.1 µM (active),inactive,inactive,inactive,inactive,inactive,inactive,17.2 µM (active),inactive
CCn1cc(C(=O)O)c(=O)c2cc(F)c(N3CCNCC3)cc21,inactive,inactive,inactive,inactive,inactive,inactive,inactive,inactive,inactive
CC(=O)OCC(=O)NCCCOc1cccc(CN2CCCCC2)c1,inactive,inactive,inactive,inactive,inactive,inactive,,,
O[C@@H]1CO[C@H]2[C@@H]1OC[C@@H]2O,inactive,inactive,inactive,inactive,inactive,inactive,inactive,,inactive
Cc1ccc(C(C)(C)O)cc1,inactive,inactive,inactive,inactive,inactive,inactive,inactive,,inactive
CCN(CC)CCNC(=O)COc1ccc(OC)cc1,inactive,inactive,inactive,inactive,inactive,inactive,inactive,,
CCCCCCCCCI,inactive,inactive,inactive,inactive,inactive,inactive,inactive,inactive,inactive
Cc1ccc(CO)cc1,inactive,inactive,inactive,inactive,inactive,inactive,inactive,inactive,inactive
CCC=CC#N,inactive,inactive,inactive,inactive,inactive,inactive,inactive,inactive,inactive
CN(C)CCN1C(=O)c2ccccc2N(C)c2ccccc21,inactive,inactive,inactive,inactive,inactive,inactive,inactive,inactive,inactive
CCC1(CO)COCOC1,inactive,inactive,inactive,inactive,inactive,inactive,inactive,,

Structure (SMILES),Potency [1],Potency [2],Potency [3],Potency [4],Potency [5],Potency [6],Potency [7],Potency [8],outcome [9]
Cc1cc(C)cc(N)c1,inactive,inactive,inactive,inactive,inactive,inactive,inactive,,inactive
O=C1CCCCCCCCCCOCCCCO1,inactive,inactive,inactive,inactive,inactive,inactive,,,inactive
O=C1c2ccccc2C(=O)C1c1ccc(Br)cc1,inactive,inactive,inactive,inactive,inactive,inactive,inactive,inactive,inactive
CCCC(=O)C(=O)O,inactive,inactive,inactive,inactive,inactive,inactive,inactive,inactive,inactive
CC(O)c1ccccc1 (centres undefined),inactive,inactive,inactive,inactive,inactive,inactive,inactive,inactive,inactive
COc1ncnc(NS(=O)(=O)c2ccc(N)cc2)c1OC,inactive,inactive,inactive,inactive,inactive,inactive,inactive,,
O=C1NCCN1CCO,inactive,inactive,inactive,inactive,inactive,inactive,,,
O=C1Cc2cc(Cl)ccc2N1,inactive,inactive,inactive,inactive,inactive,inactive,inactive,,inactive
CC(C)=CCC/C(C)=C/CC/C(C)=C/CCC(=O)OC/C=C(\C)CCC=C(C)C,inactive,inactive,inactive,inactive,inactive,inactive,inactive,inactive,inactive
Oc1cccc(O)c1O,15.2 µM (active),inactive,inactive,inactive,inactive,inactive,inactive,inactive,inactive
CC=C(Cl)Cl,inactive,inactive,inactive,inactive,inactive,inactive,inactive,inactive,inactive
CC[N+](CC)(CCNC(=O)C(=O)NCC[N+](CC)(CC)Cc1ccccc1Cl)Cc1ccccc1Cl,inactive,inactive,inactive,inactive,inactive,inactive,inactive,,
C=C(C)C(=O)OCCOCCOC(=O)C(=C)C,inactive,inactive,inactive,inactive,inactive,inactive,inactive,,
Cc1cscn1,inactive,inactive,inactive,inactive,inactive,inactive,inactive,inactive,inactive
Clc1ccc(Nc2nnc(Cc3ccncc3)c3ccccc23)cc1,1.19 µM (active),inactive,13.3 µM (active),inactive,,,inactive,inactive,inactive
CC1(C)O[C@@H]2C[C@H]3[C@@H]4C[C@H](F)C5=CC(=O)C=C[C@]5(C)[C@H]4[C@@H](O)C[C@]3(C)[C@]2(C(=O)CO)O1,inactive,inactive,inactive,,inactive,inactive,inactive,,inactive
CCCCOc1ccc(OCCCN2CCOCC2)cc1,13.3 µM (active),inactive,inactive,inactive,,inactive,inactive,inactive,
CN1C(=O)OC(C)(C)C1=O,inactive,inactive,inactive,,inactive,,inactive,,
O=C(Cn1ccnc1[N+](=O)[O-])NCCO,inactive,inactive,inactive,,inactive,inactive,inactive,inactive,inactive
CC(C)(C)C(=O)C(=O)O,inactive,inactive,inactive,,inactive,inactive,inactive,,
OC(CCN1CCCC1)(c1ccccc1)C1CCCCC1 (centres undefined),8.41 µM (active),inactive,inactive,,inactive,inactive,,,inactive
CO[C@]1(NC(=O)CSC(F)F)C(=O)N2C(C(=O)O)=C(CSc3nnnn3CCO)CO[C@H]21,inactive,inactive,inactive,,inactive,inactive,inactive,inactive,inactive
CC1=C(CC=O)C(C)(C)CCC1,inactive,inactive,inactive,inactive,inactive,,,inactive,
CCCCCCC(C)(C)C(=O)O,inactive,inactive,inactive,inactive,inactive,,inactive,inactive,inactive
NNC(=O)CP(=O)(c1ccccc1)c1ccccc1,inactive,inactive,inactive,inactive,,inactive,,inactive,inactive
